Source: the supplement of paper PMC11417369
± gives the standard deviation of the averaged measurements. Whole data set: some 25,000 sequences, median “ln(normalized median fluorescence intensity)” near 8.9, cut for the highest 2% near 10. The entries come from a sample that favours the highest values as a whole.

test system: PfAP2-LT AP2 domain (GST-tagged); test: gcPBM binding intensity (ln(normalized median fluorescence intensity)); higher = stronger DNA binding
In short: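 Each value is the highest Masliner-normalised natural-log median intensity across replicate spots of either orientation of a probe. The probes were primer-extended double-stranded 36-bp intergenic genomic sequences on an Agilent 4 × 180k array, alongside negative controls, exposed for 1 h to GST-tagged P. falciparum DNA-binding domains expressed in E. coli. Bound protein was picked up with Alexa488 anti-GST antibody and scanned at 488 nm.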

| Sequence | gcPBM binding intensity (ln) |
| --- | --- |
| CGATTTTTTAAGTTTGTGCACTTAAAAACTATAACA | 8.53 ± 0.47 |
| TGCACCCACCAACACACACACAACTAAAAAATAATG [CACACA_site2566] | 9.71 ± 0.42 |
| CATACAGACATACATACACACATACATACAGACATA [CACACA_site6996] | 9.56 ± 0.35 |
| TGAACAGACGAGCACACACACACATATATATATATA [CACACA_site1019] | 10.3 ± 0.2 |
| ACAGAAAAAAAACACACACACATAATATACATACAT [CACACA_site1932] | 9.82 ± 0.19 |
| CATACACATACACATACACACGCATAGAAACATACG [CACACA_site8666] | 9.55 ± 0.51 |
| TATATATAATTATAAGAACACACATATATATATATA [CACACA_site8786] | 9.46 ± 0.36 |
| CAAAGGGAAATTAACACACACATATTTATATTTATA [CACACA_site7202] | 9.2 ± 0.47 |
| TTATAAATTCAATGTACTACACAAAATGAATTTAAT [XGTACX_site6683] | 8.53 ± 0.35 |
| AAACTTGACGAACACACACACACATATATAAAAAAA [CACACA_site6494] | 10.1 ± 0.4 |
| ACATATATTATTATATGTACATATATTAATTATATA [XGTACX_site3400] | 8.66 ± 0.28 |
| AAAAAAAACAGACACACACACATACACATACATACA [CACACA_site2857] | 10.2 ± 0.19 |
| CATAAATACATACATACACACATATATATATATATA [CACACA_site2106] | 9.88 ± 0.085 |
| CAAAAATAAACTATAGTACACACTTATTATTATGAA [CACACA_site2702] | 8.8 ± 0.49 |
| TTTTATTTTTAAGGATGTACTCAATTGTTTATATAC [XGTACX_site3965] | 8.85 ± 0.4 |
| TTCATTTTTTAAGCATCACACACGAAAGAACAAAGT [CACACA_site1122] | 8.98 ± 0.33 |
| CAACAACAAAAAAAAAAATAATAATAATAAAAAATA [TGCATGCA_negctrl_site271] | 8.71 ± 0.5 |
| TATATATATATATATATATATATATATATATGTTGT [TGCATGCA_negctrl_site24] | 10.24 ± 0.085 |
| CACATACAGACATACACACATACACATATACGCATA [CACACA_site1745] | 9.61 ± 0.36 |
| TAAATAAGCACATACACACATACATACATACATAAA [CACACA_site4017] | 9.44 ± 0.38 |
| ATAAAATCTTAATCAACAAACAAACAAAAAAAAAAT [CACACA_negctrl_site1161] | 8.77 ± 0.48 |
| GATGAAAATAGAAATACACACTAAAAAATAAAATTA [CACACA_site4764] | 8.85 ± 0.52 |
| TTTTCAATTAATAATACACACATGTATATATCATTA [CACACA_site7539] | 8.81 ± 0.43 |

| Sequence | gcPBM binding intensity (ln) |
| --- | --- |
| CTTATGTTTTTTAAGTGTACATATTATACGTATTAT [XGTACX_site1176] | 9.02 ± 0.42 |
| TAAGTATAAATATTTACACACATTTGTTTTTTTTTA [CACACA_site7731] | 8.78 ± 0.4 |
| AAAATTAACCGTAACACACACACATATATATATATA [CACACA_site3964] | 9.96 ± 0.28 |
| AATATATCAAAAATTGGATAGTTTCTTATAAAAAAT [CACACA_negctrl_site39] | 8.43 ± 0.46 |
| TTTTTTATATATGTGTGTGTGTGTGTGTCAAGTTTA [GTGCAC_negctrl_site460] | 10.3 ± 0.24 |
| TTAATACCCGGACACACACACACAAAATAAAATACA [CACACA_site4296] | 9.85 ± 0.27 |
| CACCCACTAATAAACACACACATATATATATATATA [CACACA_site389] | 10.3 ± 0.18 |
| AAAAAAAAAAAACATACACACATACATACCTATATA [CACACA_site6575] | 9.33 ± 0.3 |
| TTTTTTTTCAAAAATACAAAAAAAAAAGAAAAAAAC [CACACA_negctrl_site625] | 8.5 ± 0.4 |
| TATTAAGAAGAAAATTCACACATTTGTACCTCTCTT [CACACA_site4822] | 8.86 ± 0.47 |
| AGGACACATATATGCAAAAAAAAAAAAAAAAAAAAA [TGCATGCA_negctrl_site427] | 8.41 ± 0.59 |
| ATAGTATACGGACACACACACACACCGATATATATA [CACACA_site5032] | 10.3 ± 0.38 |
| CAAAAATAACGAGTCAAACACACATATATATATATA [CACACA_site2038] | 9.86 ± 0.3 |
| TATTAATACAGACACACACACACACTAATTAAAATA [CACACA_site7967] | 9.96 ± 0.2 |
| TACATATATATAAATACACACACACCCACCTTATAA [CACACA_site9346] | 9.88 ± 0.15 |
| ATCGTAGTATAATATGAACACACACCCACCCACAAA [CACACA_site8616] | 9.71 ± 0.29 |
| ACAAATAAATAAAAAACACACACAAATAAATAAATA [CACACA_site8708] | 9.57 ± 0.38 |
| AAATATAAAAATAGCACACATATATACCTATATATA [CACACA_site4204] | 8.99 ± 0.38 |
| AAAAAATAATAATAAAATGAATAGATATGTATTTAT [TGCATGCA_negctrl_site210] | 8.63 ± 0.52 |
| TATTATATATATGGAAGTACAGGTATATCGTTTTTC [XGTACX_site3771] | 8.73 ± 0.4 |
| GATAAATTAAAACACACACACATATATATATATATA [CACACA_site3962] | 9.99 ± 0.042 |
| TATAATAATCCACAAGCACACACACCCACATATATA [CACACA_site8343] | 9.91 ± 0.32 |
| TGCAATTGTAAAGGCGCACACATATATATATATATA [CACACA_site4894] | 10.2 ± 0.13 |

| Sequence | gcPBM binding intensity (ln) |
| --- | --- |
| CATTTTGTAAGATATGCACACATGGATCATATTTTA [CACACA_site423] | 8.95 ± 0.34 |
| TATATTTATATATGTTGTACTCTCCAATAATATTCC [XGTACX_site4438] | 8.76 ± 0.52 |
| TATCTGTATTTGTATACACACAAATGTATTTATTTA [CACACA_site4830] | 8.94 ± 0.44 |
| AACAAACACAGACACACACACACACTAATATGATTA [CACACA_site8770] | 10.2 ± 0.45 |
| ATATATCAAAATAATTGTACAAATTTTATATAATTT [XGTACX_site7249] | 8.53 ± 0.47 |
| TAAACAGAAGCACATACACACACTCAAAAAAAAAAA [CACACA_site3051] | 9.53 ± 0.39 |
| TTATATATACCATAATGTACTCTATTATATAAAAAA [XGTACX_site7464] | 8.41 ± 0.4 |
| TTAAACTTGAAACACACACACACACCGATATAAAAA [CACACA_site4578] | 10.06 ± 0.085 |
| CACAAACAAAGACACACACACACACGCACAAAAATG [CACACA_site7193] | 10.3 ± 0.21 |
| TATTAATACGGACACACACACACACTAGATAAAATA [CACACA_site4295] | 10.1 ± 0.11 |
| AAAAAAAATCAAATGGGTACTTATTCTTAATAATAT [XGTACX_site3792] | 8.61 ± 0.33 |
| CACAAAAATAGACACACACACATATAAATAAATATA [CACACA_site6598] | 9.7 ± 0.38 |
| AAAGAAAGAAAGAATACACACACACCGATATATATA [CACACA_site9246] | 9.77 ± 0.31 |
| AAAAAATATATATCACGTGGTAATATATATATATAT [XGTACX_negctrl_site252] | 9.16 ± 0.14 |
| TATATATATATGTGCACACCAATTGTATGTAATATA [CACACA_site3889] | 9.32 ± 0.2 |
| TGAAATGATATATAAACACACATATATATATATATA [CACACA_site3511] | 9.62 ± 0.25 |
| CTTATATATACATATACACACACACCCATATATATA [CACACA_site8705] | 9.59 ± 0.13 |
| GTAAAAAAAGAGCACACACACAAAAACACCCACAAA [CACACA_site1292] | 10.3 ± 0.23 |
| ATTTTTTTTTTTTTTTTTCATTTTTTTTTTTTTTTT [CACACA_negctrl_site1204] | 8.62 ± 0.54 |
| AAAAAAAAAAAAAACACACACACACGCATACAAAAT [CACACA_site6794] | 10.2 ± 0.13 |
| TATTGTTTTAAAGAGACATGCAATATATATTATTCC [TGCATGCA_site752] | 8.51 ± 0.42 |
| TATATATATATATAATGTACAAACTCCTTTATATAT [XGTACX_site4545] | 9.05 ± 0.2 |
| AATATTTTTATATATATACACACTTACATATATATA [CACACA_site3609] | 8.91 ± 0.4 |

| Sequence | gcPBM binding intensity (ln) |
| --- | --- |
| CACTAAAATGGACACACACACACACCGATATATATA [CACACA_site6139] | 10.1 ± 0.23 |
| TCATTTCAATACACAAGTACGTATATGGTTATATTG [XGTACX_site6021] | 8.82 ± 0.4 |
| CAAAAAATTCAACACACACACACACCGATAAATAAA [CACACA_site8330] | 10.11 ± 0.071 |
| AATATATAGAAACACACACACAAAAAAAAAAAAAAA [CACACA_site1326] | 9.27 ± 0.47 |
| ATGCATATATTTATGTGTACATATATTTGTAGGGGG [XGTACX_site6063] | 10.2 ± 0.36 |
| AGGCACACAAACATATGTACACATATATATATATAT [XGTACX_site4723] | 10.21 ± 0.078 |
| AAAAATTTTAATTAGGAACACACATATATATATATA [CACACA_site9016] | 9.48 ± 0.42 |
| CATACATACAAACACACACACACACCCATATATATA [CACACA_site2918] | 10.1 ± 0.31 |
| TAAAAAATAAAAATTGCACACTAAAAAATTACGCAC [CACACA_site9129] | 8.76 ± 0.41 |
| ATTATATTTATGTTGGTGCATTATACATGAAATTTA | 8.68 ± 0.4 |
| AAAAAACACCCATACACACACACACCGATATATATA [CACACA_site5808] | 10.2 ± 0.24 |
| TACAAAAATGTAGTCACACATATGTATACTTTTATG [CACACA_site5607] | 8.85 ± 0.42 |
| AACACATACAGACACACACACAAAAAAAAAAAAAAA [CACACA_site6322] | 9.58 ± 0.78 |
| TGATAATAAGCATACACACACACACCCAAAAAAAAA [CACACA_site721] | 10.2 ± 0.25 |
| AAAATAAAATAAAACACAAAAAAATAAAACAAAATA [CACACA_negctrl_site16] | 8.87 ± 0.49 |
| AAAAAAATTAAACATGAAGAATAAGGAACAAAAAAA [CACACA_negctrl_site1607] | 8.78 ± 0.55 |
| TACCTATACAGACACACACACACACGCCCACAAAAA [CACACA_site6375] | 10.2 ± 0.37 |
| TTATATATATATATATGTACACATATATAACATGAT [XGTACX_site6643] | 9.19 ± 0.28 |
| CAAGAAAAGAAACACACACACATATATATATATATA [CACACA_site3881] | 10.4 ± 0.28 |
| AATACACACCTGTGGGTGCTTATAATAAGCCACAAA | 8.95 ± 0.45 |
| TATAATCCATAAGAAGCACACACATATATATATATT [CACACA_site8394] | 9.41 ± 0.3 |
| GCATCGATCAAACATACACACATGGTTAATAAAAAT [CACACA_site8651] | 9.24 ± 0.47 |
